# According to PubChem BioAssay:
# Activity calls are given as the source filed them.
# Columns and labels:
# [1] = small molecules captured by biotinylated probe aFSTL3 – biochemical, small-molecule microarray, fluorescence 635/667, stem cell growth factor project, primary screen (AID 1064); conditions: higher = more signal;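 also: measures binding of the biotinylated anti-FSTL3 antibody to printed compounds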
# [2] = binders from COS7 lysate, DM2A8 probe, primary screen, torsin A project, cell lysate, small-molecule microarray, fluorescence 635/667 (AID 1065); conditions: higher = more signal, COS7 lysate expressing mutant human TOR1A
# [3] = small molecules captured by biotinylated probe aFGF2 – biochemical, small-molecule microarray, fluorescence 635/667, stem cell growth factor project, primary screen (AID 1067); conditions: higher = more signal;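 also: measures binding of biotinylated aFGF2 protein to printed compounds on slides; z-score merges feature fluorescence and signal-to-noise across triplicate slides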
# [4] = small molecules captured by biotinylated probe aFGF10 – biochemical, small-molecule microarray, fluorescence 635/667, stem cell growth factor project, primary screen (AID 1071); conditions: higher = more signal;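 also: score merges 667 nm spot intensity and signal to noise from triplicate slides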
# [5] = biological target: Neurogenic locus notch homolog protein 2 (Homo sapiens) (UniProt Q04721); assay: small molecules binding Notch2 protein – biochemical, small-molecule microarray, 635 nm fluorescence, stem cell growth factors, primary screen (AID 1073); conditions: higher = more signal
# [6] = biological target: Pro-neuregulin-1, membrane-bound isoform (Homo sapiens) (UniProt Q02297); assay: small molecules binding neuregulin-1 protein – biochemical, small-molecule microarray, fluorescence 635/667, psychiatric disease protein project, primary screen (AID 1075); conditions: NRG1 binding, 635 nm fluorescence, higher = more signal;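 also: score combines 667 nm spot fluorescence with signal to noise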
# [7] = tested on: Neuregulin-1 EGF-like domain; assay: small molecules binding NRG1 EGF domain – biochemical, small-molecule microarray, 635 nm fluorescence, primary screen (AID 1081); conditions: higher = more signal;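 also: binding of the protein to compounds printed on small-molecule microarray slides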
# [8] = FRG1 expression reporter modulators in myotubes – cell-based, C2C12 myotubes, firefly/Renilla luciferase, luminescence, FRG1 inhibition for FSHD, primary screen (AID 1084); conditions: FRG1 promoter luciferase, higher = more signal, called active from +8 up or from −8 down
# [9] = small molecules captured by biotinylated probe aFST – biochemical, small-molecule microarray, fluorescence 635/667, stem cell growth factor project, primary screen (AID 1086); conditions: higher = more signal;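 also: score merges 667 nm fluorescence with signal-to-noise of each printed compound spot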
# [10] = binders of probe aHhip on microarray, primary screen, stem cell growth factor project, biochemical, small-molecule microarray, fluorescence 635/667 (AID 1087); conditions: higher = more signal;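 also: score merges spot fluorescence at 667nm with spot signal to noise ratio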
# [11] = tested on: PRMT1 (protein arginine N-methyltransferase 1); assay: small molecules binding arginine methyltransferase PRMT1 – biochemical, small-molecule microarray, 635 nm fluorescence, primary screen (AID 1088); conditions: higher = more signal;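 also: binding of Prmt1 protein to compounds spotted on small-molecule microarray slides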
# [12] = growth effects on S. cerevisiae YJM789 – YJM789 clinical isolate, OD600, 24 h, basal, primary screen (AID 1089); conditions: higher = more signal, called active from +8 up or from −8 down;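 also: growth of clinical yeast isolate S. cerevisiae YJM 789 seeded 1000 cells per well; test concentration not given here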
# [13] = S. pombe growth modifiers, basal conditions – strain 972, OD600, 24 h, no modulator, primary screen (AID 1090);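 also: basal condition with compound alone and no growth modifier present; test concentration not given here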; conditions: S. pombe 972 growth, higher = more signal, called active from +8 up or from −8 down
# [14] = budding yeast growth modifiers under rapamycin – strain BY4716, OD600, 96 h, primary screen (AID 1091); also: test concentration not given here; conditions: S. cerevisiae BY4716 + rapamycin, higher = more signal, called active from +8 up or from −8 down
# [15] = biological target: Torsin-1A-interacting protein 2 (Homo sapiens) (UniProt Q8NFQ8); assay: small molecules binding lysate-expressed LULL1 – cell lysate, human LULL1 lysate, 635/667 nm fluorescence, primary screen (AID 1092); conditions: small-molecule microarray, hLULL1 lysate binding, 635 nm fluorescence; higher = more signal;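 also: probe is lysate of COS7 cells overexpressing human LULL1; score merges per-feature 667 nm fluorescence with signal-to-noise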
# [16] = optical density change of DRC41 E. coli – strain DRC41, OD650, 24 h, E. coli filamentation project, primary screen (AID 1093);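 also: MC1000 strain lacking acrAB efflux and sulA so SOS filamentation is blocked; test concentration not given here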; conditions: E. coli DRC41 growth, higher = more signal, called active from +8 up or from −8 down
# [17] = probe aLefty2 binding to arrayed compounds – biochemical, biotinylated probe, 635/667 nm fluorescence, primary screen (AID 1094); conditions: small-molecule microarray, higher = more signal;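 also: score merges spot fluorescence near 667 nm with spot signal-to-noise ratio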
# [18] = tested on: Noggin (protein binding on small-molecule microarray); assay: small molecules binding Noggin protein – biochemical, 635/667 nm fluorescence, primary screen (AID 1095); conditions: 635 nm fluorescence, higher = more signal;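 also: score merges 667 nm feature fluorescence with signal to noise over triplicate slides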
# [19] = biological target: Neurogenic locus notch homolog protein 3 (Homo sapiens) (UniProt Q9UM47); assay: small molecules binding NOTCH3 protein – biochemical, 635/667 nm fluorescence, primary screen (AID 1096); conditions: small-molecule microarray, 635 nm fluorescence, higher = more signal
# [20] = probe aEGFR binding to arrayed compounds – biochemical, biotinylated probe, 635/667 nm fluorescence, primary screen (AID 1097); conditions: small-molecule microarray, higher = more signal;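 also: probe is a biotinylated anti-EGFR antibody binding compounds printed on slides; score combines fluorescence near 667 nm and signal to noise of each spot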
# Chain of Torsin-1A-interacting protein 2 (Homo sapiens) (Q8NFQ8 whole entry, looked up): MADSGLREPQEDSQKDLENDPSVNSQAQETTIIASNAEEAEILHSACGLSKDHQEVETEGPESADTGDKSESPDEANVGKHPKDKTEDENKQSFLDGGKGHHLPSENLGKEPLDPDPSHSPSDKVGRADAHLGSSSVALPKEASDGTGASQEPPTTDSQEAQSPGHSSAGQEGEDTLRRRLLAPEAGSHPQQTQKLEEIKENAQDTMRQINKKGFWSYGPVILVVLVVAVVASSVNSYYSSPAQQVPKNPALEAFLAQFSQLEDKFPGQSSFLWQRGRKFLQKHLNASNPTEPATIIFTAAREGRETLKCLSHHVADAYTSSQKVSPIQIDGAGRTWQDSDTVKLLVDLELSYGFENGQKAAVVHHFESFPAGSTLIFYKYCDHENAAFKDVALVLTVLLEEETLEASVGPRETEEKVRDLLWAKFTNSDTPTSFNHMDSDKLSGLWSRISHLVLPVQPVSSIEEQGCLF
# Chain of Pro-neuregulin-1, membrane-bound isoform (Homo sapiens) (Q02297 whole entry, looked up, the tested form may be a part, canonical isoform): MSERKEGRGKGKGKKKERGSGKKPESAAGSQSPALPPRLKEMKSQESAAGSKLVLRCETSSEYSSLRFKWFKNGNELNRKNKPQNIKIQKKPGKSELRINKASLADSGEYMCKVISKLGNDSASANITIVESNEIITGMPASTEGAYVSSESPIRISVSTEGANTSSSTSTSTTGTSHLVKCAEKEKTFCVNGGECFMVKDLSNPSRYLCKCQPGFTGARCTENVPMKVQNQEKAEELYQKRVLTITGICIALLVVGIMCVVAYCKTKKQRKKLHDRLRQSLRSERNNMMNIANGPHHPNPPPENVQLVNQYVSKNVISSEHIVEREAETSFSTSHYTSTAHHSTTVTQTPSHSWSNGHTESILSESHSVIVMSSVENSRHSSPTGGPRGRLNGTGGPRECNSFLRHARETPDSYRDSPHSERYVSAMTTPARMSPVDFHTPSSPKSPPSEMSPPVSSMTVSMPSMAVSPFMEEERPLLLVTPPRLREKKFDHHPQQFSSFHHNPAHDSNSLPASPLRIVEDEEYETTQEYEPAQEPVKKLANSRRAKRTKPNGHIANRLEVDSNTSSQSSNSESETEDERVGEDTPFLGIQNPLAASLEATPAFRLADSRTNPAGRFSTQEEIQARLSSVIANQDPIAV
# Chain of Neurogenic locus notch homolog protein 2 (Homo sapiens) (Q04721 whole entry, looked up, canonical isoform): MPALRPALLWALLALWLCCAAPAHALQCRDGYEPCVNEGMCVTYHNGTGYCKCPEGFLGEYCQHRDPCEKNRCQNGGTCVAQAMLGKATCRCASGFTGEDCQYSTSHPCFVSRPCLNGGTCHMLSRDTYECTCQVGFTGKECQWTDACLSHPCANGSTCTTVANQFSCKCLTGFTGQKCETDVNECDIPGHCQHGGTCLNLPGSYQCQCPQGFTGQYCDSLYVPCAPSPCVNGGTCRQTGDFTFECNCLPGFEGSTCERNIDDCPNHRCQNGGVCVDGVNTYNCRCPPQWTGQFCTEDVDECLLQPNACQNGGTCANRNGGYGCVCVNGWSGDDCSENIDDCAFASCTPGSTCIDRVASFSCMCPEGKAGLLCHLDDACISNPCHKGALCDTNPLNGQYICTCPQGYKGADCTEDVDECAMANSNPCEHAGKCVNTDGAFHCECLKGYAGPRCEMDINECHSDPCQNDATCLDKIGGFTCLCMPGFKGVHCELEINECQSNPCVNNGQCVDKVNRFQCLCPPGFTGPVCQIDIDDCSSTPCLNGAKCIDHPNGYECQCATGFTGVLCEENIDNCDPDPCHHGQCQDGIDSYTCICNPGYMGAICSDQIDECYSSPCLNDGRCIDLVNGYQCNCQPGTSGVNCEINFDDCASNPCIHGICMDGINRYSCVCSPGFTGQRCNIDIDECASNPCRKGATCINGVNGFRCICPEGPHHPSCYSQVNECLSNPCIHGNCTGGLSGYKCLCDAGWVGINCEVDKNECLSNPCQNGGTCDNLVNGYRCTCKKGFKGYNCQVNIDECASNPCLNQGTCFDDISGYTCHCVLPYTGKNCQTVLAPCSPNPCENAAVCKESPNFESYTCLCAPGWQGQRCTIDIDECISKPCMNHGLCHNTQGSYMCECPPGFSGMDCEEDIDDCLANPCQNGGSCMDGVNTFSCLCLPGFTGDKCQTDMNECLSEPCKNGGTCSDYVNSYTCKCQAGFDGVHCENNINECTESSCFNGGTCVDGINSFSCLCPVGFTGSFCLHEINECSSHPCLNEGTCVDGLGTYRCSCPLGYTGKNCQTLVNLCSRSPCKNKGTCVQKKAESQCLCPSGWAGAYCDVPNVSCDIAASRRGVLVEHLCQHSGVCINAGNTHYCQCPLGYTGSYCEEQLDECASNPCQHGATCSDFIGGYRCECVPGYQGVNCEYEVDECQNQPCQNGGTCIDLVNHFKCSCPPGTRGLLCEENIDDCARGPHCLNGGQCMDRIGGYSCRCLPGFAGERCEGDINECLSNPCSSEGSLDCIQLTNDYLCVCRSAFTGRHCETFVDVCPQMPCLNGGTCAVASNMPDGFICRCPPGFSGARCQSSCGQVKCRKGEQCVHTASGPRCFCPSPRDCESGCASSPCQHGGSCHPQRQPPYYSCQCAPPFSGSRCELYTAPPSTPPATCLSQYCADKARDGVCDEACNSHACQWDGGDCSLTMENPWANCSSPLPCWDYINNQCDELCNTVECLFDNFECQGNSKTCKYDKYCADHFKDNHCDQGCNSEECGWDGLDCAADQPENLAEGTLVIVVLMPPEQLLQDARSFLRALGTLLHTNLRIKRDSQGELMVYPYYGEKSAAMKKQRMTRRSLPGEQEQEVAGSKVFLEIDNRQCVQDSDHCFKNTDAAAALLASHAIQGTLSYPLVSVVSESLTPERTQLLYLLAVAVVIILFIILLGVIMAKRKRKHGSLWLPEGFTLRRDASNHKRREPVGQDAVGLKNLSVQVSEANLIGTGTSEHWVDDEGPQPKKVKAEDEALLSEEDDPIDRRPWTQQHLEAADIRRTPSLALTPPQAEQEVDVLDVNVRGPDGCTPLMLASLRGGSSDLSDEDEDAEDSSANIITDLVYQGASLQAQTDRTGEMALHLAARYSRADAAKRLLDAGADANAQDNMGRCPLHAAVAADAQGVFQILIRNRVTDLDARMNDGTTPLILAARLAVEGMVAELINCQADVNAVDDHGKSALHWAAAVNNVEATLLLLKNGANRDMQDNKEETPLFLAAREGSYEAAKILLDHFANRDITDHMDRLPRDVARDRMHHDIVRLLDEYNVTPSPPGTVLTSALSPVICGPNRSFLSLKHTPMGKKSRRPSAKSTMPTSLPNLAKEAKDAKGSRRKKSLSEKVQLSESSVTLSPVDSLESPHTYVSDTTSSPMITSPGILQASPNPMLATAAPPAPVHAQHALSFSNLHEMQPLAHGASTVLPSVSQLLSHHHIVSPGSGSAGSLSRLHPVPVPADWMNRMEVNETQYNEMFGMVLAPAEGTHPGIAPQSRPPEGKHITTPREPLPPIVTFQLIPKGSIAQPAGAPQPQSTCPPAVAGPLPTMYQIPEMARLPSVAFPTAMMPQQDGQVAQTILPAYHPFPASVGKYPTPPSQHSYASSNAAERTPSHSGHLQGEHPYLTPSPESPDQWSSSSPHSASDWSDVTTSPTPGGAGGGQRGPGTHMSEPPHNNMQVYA
SMILES,composite z-score [1],composite z-score [2],composite z-score [3],composite z-score [4],composite z-score [5],composite z-score [6],composite z-score [7],z-score [8],composite z-score [9],composite z-score [10],composite z-score [11],z-score [12],z-score [13],z-score [14],composite z-score [15],z-score [16],composite z-score [17],composite z-score [18],composite z-score [19],composite z-score [20]
O=C1c2ccccc2[C@](Cc2ccccc2I)(C(=O)NCC(F)(F)F)[C@H](c2ccc(CO)cc2)N1C1CCCCC1,-0.0894,-0.089,0.0772,0.94,1.14,1.76,0.985,-0.85 (inactive),0.593,-0.134,1.56,0.0808 (inactive),-1.76 (inactive),-0.0447 (inactive),3.02,1.38 (inactive),-0.0408,0.169,1.08,-0.0315
CC(C)C(=C=CC[C@H](O)c1ccc(OCCO)cc1)C[C@H](O)c1ccccn1,-0.331,-0.0844,-0.129,0.679,-0.0686,0.243,1.28,-0.0915 (inactive),-0.249,-0.0618,1.52,0.758 (inactive),-1.29 (inactive),-0.132 (inactive),1.18,0.714 (inactive),-0.142,1.28,0.481,-0.146
COc1ccc([Si](C)(C)[C@@H]2[C@@H](CC(=O)N(CCO)Cc3ccccc3)O[C@]3(C(=O)N(Cc4cccc(N5C(=O)c6cccc7cccc5c67)c4)c4ccccc43)[C@H]2C)cc1,-0.143,0.167,-0.105,0.409,-0.127,0.442,0.763,-1.05 (inactive),0.116,-0.0193,0.737,0.121 (inactive),-0.534 (inactive),2.09 (inactive),0.36,2.11 (inactive),-0.259,1.33,0.455,-0.115
C=C(COC)C(=O)CC[C@@H](OC(=O)c1cccnc1)c1ccc(OCCO)cc1,0.193,0.112,-0.172,0.182,1.02,0.403,1.49,-1.32 (inactive),0.343,-0.0237,1.2,-10.9 (active),-20.4 (active),-3.62 (inactive),0.204,-0.653 (inactive),0.0047,0.992,0.431,0.167
OCCCC1=CC(c2ccc(CN3CCCC3)cc2)N(Cc2sc3ccccc3c2Cl)CC1 (stereo not given),1.46,0.41,-0.221,0.828,0.72,0.65,1.27,-0.475 (inactive),0.0562,0.535,1.2,-0.72 (inactive),-14.3 (active),-0.628 (inactive),1.22,-0.271 (inactive),0.0998,0.895,0.686,0.148
C[C@H]1NC(=O)[C@@]23C(=O)N[C@@H](Cc4ccccc4)C2[C@H](C)[C@@]2(C)O[C@H]2C3/C=C/C/C=C\CNC(=O)[C@H](Cc2ccccc2)NC1=O (stereo not given in full),-0.536,0.0198,-0.206,0.533,-0.158,1.4,1.11,1.8 (inactive),-0.107,-0.137,0.44,0.907 (inactive),-0.236 (inactive),0.952 (inactive),0.834,-0.225 (inactive),-0.213,1.22,0.967,-0.096
C[C@]1(C(=O)NC2CC2)c2ccccc2C(=O)N(Cc2ccccc2)[C@H]1c1ccc(CO)cc1,0.942,-0.729,-0.116,-0.796,-0.956,-0.145,0.659,-1.69 (inactive),-0.346,-0.511,-1.09,-0.653 (inactive),-1.75 (inactive),-0.785 (inactive),-0.488,1.84 (inactive),-0.0873,-0.918,-1.59,-0.278
O=C1O[C@H](c2ccccc2)[C@H](c2ccccc2)N2[C@H]1[C@@H](C(=O)Nc1nc3ccccc3s1)[C@]1(C(=O)Nc3ccc(C#CC4(O)CCCCCC4)cc31)[C@H]2c1ccccc1OCCO,-0.411,0.0728,-0.048,1.05,1.23,0.77,1.07,0.435 (inactive),0.492,-0.0994,1.54,1.87 (inactive),1.91 (inactive),3.32 (inactive),3.08,0.149 (inactive),-0.118,0.971,1.06,-0.0564
COCCOC(=O)N1C(=O)[C@@]2(c3cc(C#Cc4ccc(OC)cc4)ccc31)[C@H](C(=O)Nc1nc3ccccc3s1)[C@H]1C(=O)O[C@H](c3ccccc3)[C@H](c3ccccc3)N1[C@@H]2c1ccc(OCCO)cc1,-0.51,0.661,-0.0569,0.784,1.21,0.138,1.11,4.61 (inactive),0.632,-0.0618,1.56,3.34 (inactive),2.1 (inactive),4.58 (inactive),1.02,0.575 (inactive),-0.0699,1.54,1.13,0.0311
O=C1O[C@@H](c2ccccc2)[C@@H](c2ccccc2)N2[C@@H](c3ccc(O)cc3)[C@]3(C(=O)Nc4ccc(C#CC5(O)CCCCCC5)cc43)[C@@H](C(=O)NC[C@H](O)c3ccccc3)[C@H]12,0.107,-0.363,-0.0255,0.753,-0.226,1.02,0.538,0.106 (inactive),-0.405,-0.236,1.26,0.21 (inactive),-0.0625 (inactive),1.24 (inactive),2.05,-0.255 (inactive),-0.242,-0.0578,-0.0872,-0.162
